# According to PubChem BioAssay (NCI):
# This is part of a sample that, as a whole, favours compounds with a hit. Of some 79,000 tested, about 15% had one in any assay. Values without a mark were called inactive. Active and inactive are the calls of the source. Rule as the data show it: active = growth inhibition above about 70%; inactive = the rest.
# What was measured:
# [1] = NCI Yeast Anticancer Drug Screen. Data for the sgs1 strain (AID 173);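 also: 0% = growth of vehicle-only control cultures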; settings: S. cerevisiae sgs1 mutant, stronger effect = higher value
# Outline: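 Read-out: yeast growth inhibition relative to vehicle controls, following compound exposure of a strain with a defined DNA repair/cell cycle alteration.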
# [2] = NCI Yeast Anticancer Drug Screen. Data for the mlh1 rad18 strain (AID 175); settings: S. cerevisiae mlh1 rad18 strain growth inhibition, stronger effect = higher value
# Outline: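 Yeast w/ defined DNA-repair lesions; compound exposure; growth vs vehicle controls → % inhibition.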
# [3] = NCI Yeast Anticancer Drug Screen. Data for the rad18 strain (AID 177); settings: S. cerevisiae rad18 mutant growth inhibition, stronger effect = higher value
# Outline: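 Readout: growth inhibition vs vehicle controls. Cells: genetically altered yeast strain, DNA repair defect.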
# [4] = NCI Yeast Anticancer Drug Screen. Data for the rad52 strain (AID 147);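 also: 0% = growth of vehicle-treated control cultures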; settings: S. cerevisiae rad52 mutant growth inhibition, stronger effect = higher value
# Outline: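 Read-out: growth inhibition versus vehicle-treated controls. Cells were a DNA repair-deficient yeast strain treated with compounds.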
# [5] = NCI Yeast Anticancer Drug Screen. Data for the wt1 strain (AID 149);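 also: 0% = growth of vehicle-treated wt1 cultures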; settings: S. cerevisiae wt1 strain (SPY 50644) growth inhibition, stronger effect = higher value
# Outline: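 Yeast wt1 strain exposed to compounds; growth inhibition measured relative to vehicle-treated controls.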
# [6] = NCI Yeast Anticancer Drug Screen. Data for the rad50EPP+ strain (AID 151);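 also: 0% = growth of vehicle-treated control cultures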; settings: S. cerevisiae rad50 mutant strain, stronger effect = higher value
# Outline: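 Growth inhibition read against vehicle controls in rad50EPP+ yeast, a strain altered in DNA damage repair, after compound exposure.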
# [7] = NCI Yeast Anticancer Drug Screen. Data for the rad50 strain (AID 155);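 also: 0% = growth of vehicle-only cultures of the same strain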; settings: S. cerevisiae rad50 strain growth inhibition, stronger effect = higher value
# Outline: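 Yeast carrying a defined DNA repair defect were exposed to test compounds, and growth was compared with vehicle-treated controls to give percent inhibition.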
# [8] = NCI Yeast Anticancer Drug Screen. Data for the mec2-1 strain (AID 157); settings: S. cerevisiae mec2-1 strain, stronger effect = higher value
# Outline: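 Yeast mec2-1 mutant treated with compound. Readout: growth inhibition vs vehicle controls.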
# [9] = NCI Yeast Anticancer Drug Screen. Data for the rad14 strain (AID 159);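 also: 0% = growth of vehicle-treated control cultures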; settings: S. cerevisiae rad14 strain growth inhibition, stronger effect = higher value
# Outline: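 Yeast cells carrying a defined DNA-repair defect were exposed to compounds, and growth inhibition was calculated relative to vehicle-treated control cultures.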
# [10] = NCI Yeast Anticancer Drug Screen. Data for the sgs1 mgt1 strain (AID 161);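 also: 0% = growth of cultures given vehicle only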; settings: S. cerevisiae sgs1 mgt1 strain, stronger effect = higher value
# Outline: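 Read-out: growth inhibition vs vehicle controls. Cells: mutant yeast strain deficient in DNA damage repair.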
# [11] = NCI Yeast Anticancer Drug Screen. Data for the CLN2oe strain (AID 163);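 also: 0% = growth of vehicle-only control cultures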; settings: S. cerevisiae CLN2oe strain, stronger effect = higher value
# Outline: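 Read-out: yeast growth inhibition, expressed relative to vehicle-only controls. The strain bears an engineered cell-cycle alteration.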
# [12] = NCI Yeast Anticancer Drug Screen. Data for the cln2 rad14 strain (AID 165);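 also: 0% = growth equal to vehicle treated cultures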; settings: S. cerevisiae cln2 rad14 strain, stronger effect = higher value
# Outline: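 cln2 rad14 yeast strain; compound exposure; growth inhibition read vs vehicle controls.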
# [13] = NCI Yeast Anticancer Drug Screen. Data for the bub3 strain (AID 167); settings: S. cerevisiae bub3 mutant strain, stronger effect = higher value
# Outline: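 Compounds were applied to a genetically altered yeast strain carrying a cell-cycle control defect. Growth inhibition was scored against vehicle-treated controls.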
# [14] = NCI Yeast Anticancer Drug Screen. Data for the wt2 strain (AID 169);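 also: 0% = growth of vehicle-treated yeast cultures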; settings: S. cerevisiae wt2 strain growth inhibition, stronger effect = higher value
# Outline: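 Read-out: growth inhibition versus vehicle-treated control cultures after compound exposure of the yeast strain.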
# [15] = NCI Yeast Anticancer Drug Screen. Data for the mlh1 strain (AID 171);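 also: 0% = growth of vehicle-treated control cultures of the same strain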; settings: S. cerevisiae mlh1 strain growth inhibition, stronger effect = higher value
# Outline: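 Read-out: growth inhibition versus vehicle controls. Strain: engineered yeast with a defined DNA repair or cell cycle defect, compound-treated.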
# [16] = at 5.0 µM (retest, dose inferred, filed as 0.5)
# [17] = at 50.0 µM (retest, dose inferred, filed as 5.0)
smiles,measurement,setting,value
COc1ccc(CCN2C(=O)C=CC2=O)cc1OC,growth inhibition,[1]; at 33.0 µM,98% (active)
same,growth inhibition,[1]; at 100.0 µM,98% (active)
same,growth inhibition,[2]; [16],23%
same,growth inhibition,[2]; [17],44%
same,growth inhibition,[2]; at 50.0 µM,84.4% (active)
same,growth inhibition,[3]; at 1.2 µM,-2%
same,growth inhibition,[3]; at 3.7 µM,15%
same,growth inhibition,[3]; at 11.0 µM,64%
same,growth inhibition,[3]; at 33.0 µM,98% (active)
same,growth inhibition,[3]; at 100.0 µM,98% (active)
CCOC(=O)C1=C(C)NC(C)=C(C(=O)OCC)C1c1cccc([N+](=O)[O-])c1,growth inhibition,[4]; at 1.2 µM,-90%
same,growth inhibition,[4]; at 3.7 µM,-81%
same,growth inhibition,[4]; at 11.0 µM,-35%
same,growth inhibition,[4]; at 33.0 µM,17%
same,growth inhibition,[4]; at 100.0 µM,73% (active)
same,growth inhibition,[5]; at 1.2 µM,-53%
same,growth inhibition,[5]; at 3.7 µM,-41%
same,growth inhibition,[5]; at 11.0 µM,-22%
same,growth inhibition,[5]; at 33.0 µM,37%
same,growth inhibition,[5]; at 100.0 µM,88% (active)
same,growth inhibition,[6]; at 1.2 µM,-54%
same,growth inhibition,[6]; at 3.7 µM,-78%
same,growth inhibition,[6]; at 11.0 µM,-91%
same,growth inhibition,[6]; at 33.0 µM,-93%
same,growth inhibition,[6]; at 100.0 µM,-103%
same,growth inhibition,[7]; at 1.2 µM,-39%
same,growth inhibition,[7]; at 3.7 µM,0%
same,growth inhibition,[7]; [16],34%
same,growth inhibition,[7]; at 11.0 µM,31%
same,growth inhibition,[7]; at 33.0 µM,65%
same,growth inhibition,[7]; [17],80% (active)
same,growth inhibition,[7]; at 50.0 µM,90.8% (active)
same,growth inhibition,[7]; at 100.0 µM,88% (active)
same,growth inhibition,[8]; at 1.2 µM,-36%
same,growth inhibition,[8]; at 3.7 µM,-16%
same,growth inhibition,[8]; [16],35%
same,growth inhibition,[8]; at 11.0 µM,-10%
same,growth inhibition,[8]; at 33.0 µM,30%
same,growth inhibition,[8]; [17],76% (active)
same,growth inhibition,[8]; at 50.0 µM,37.1%
same,growth inhibition,[8]; at 100.0 µM,83% (active)
same,growth inhibition,[9]; at 1.2 µM,-39%
same,growth inhibition,[9]; at 3.7 µM,-32%
same,growth inhibition,[9]; at 11.0 µM,-17%
same,growth inhibition,[9]; at 33.0 µM,25%
same,growth inhibition,[9]; at 100.0 µM,88% (active)
same,growth inhibition,[10]; [16],-15%
same,growth inhibition,[10]; [17],22%
same,growth inhibition,[11]; at 1.2 µM,-31%
same,growth inhibition,[11]; at 3.7 µM,-34%
same,growth inhibition,[11]; at 11.0 µM,-23%
same,growth inhibition,[11]; at 33.0 µM,31%
same,growth inhibition,[11]; at 100.0 µM,87% (active)
same,growth inhibition,[12]; [16],45%
same,growth inhibition,[12]; [17],54%
same,growth inhibition,[13]; at 1.2 µM,-21%
same,growth inhibition,[13]; at 3.7 µM,-5%
same,growth inhibition,[13]; [16],29%
same,growth inhibition,[13]; at 11.0 µM,4%
same,growth inhibition,[13]; at 33.0 µM,22%
same,growth inhibition,[13]; [17],40%
same,growth inhibition,[13]; at 100.0 µM,73% (active)
same,growth inhibition,[14]; at 1.2 µM,-43%
same,growth inhibition,[14]; at 3.7 µM,-44%
same,growth inhibition,[14]; at 11.0 µM,-13%
same,growth inhibition,[14]; at 33.0 µM,45%
same,growth inhibition,[14]; at 100.0 µM,92% (active)
same,growth inhibition,[15]; at 1.2 µM,-74%
same,growth inhibition,[15]; at 3.7 µM,-39%
same,growth inhibition,[15]; at 11.0 µM,-29%
same,growth inhibition,[15]; at 33.0 µM,51%
same,growth inhibition,[15]; at 100.0 µM,86% (active)
same,growth inhibition,[1]; at 1.2 µM,-18%
same,growth inhibition,[1]; at 3.7 µM,-14%
same,growth inhibition,[1]; at 11.0 µM,13%
same,growth inhibition,[1]; at 33.0 µM,60%
same,growth inhibition,[1]; at 100.0 µM,86% (active)
same,growth inhibition,[2]; [16],30%
same,growth inhibition,[2]; [17],75% (active)
same,growth inhibition,[2]; at 50.0 µM,90.7% (active)
same,growth inhibition,[3]; at 1.2 µM,5%
same,growth inhibition,[3]; at 3.7 µM,32%
same,growth inhibition,[3]; at 11.0 µM,33%
same,growth inhibition,[3]; at 33.0 µM,60%
same,growth inhibition,[3]; at 100.0 µM,83% (active)
